Measured values published in PubChem BioAssay (NCI).
The panel holds about 79,000 compounds, 15% with a hit somewhere; the sample as a whole holds those more often. A number with no mark means an inactive call. Active and inactive are the calls of the source. Cut-off read from the data, not from the text of the source: active = growth inhibition above about 70%; inactive = the rest.

Experiment: NCI Yeast Anticancer Drug Screen. Data for the sgs1 mgt1 strain (AID 161);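 note: 0% = growth of cultures given vehicle only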
Conditions: S. cerevisiae sgs1 mgt1 strain, at 50.0 µM, hits give high values
Procedure, shortened: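 Inhibition of yeast growth, normalised to vehicle-treated controls, is reported for a strain bearing genetic alterations in DNA damage repair.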

| SMILES | growth inhibition |
| --- | --- |
| CC1CCC(O)C(C(O)CC2CC(=O)NC(=O)C2)C1 (stereo not given) | 5.4% |
| O=C(O)C(Cc1cccs1)C(=O)OCCc1ccccc1 (stereo not given) | 1.05% |
| CC(C(=O)c1ccc(Cl)cc1)/C(=N/NC(=O)NN)C(=O)Nc1cccc(C(F)(F)F)c1 (stereo not given) | -58.5% |
| O=C1NCCN(CCc2ccccc2)C1c1ccccc1 (stereo not given) | -8.85% |
| Cc1cc(=O)n(NC(N)=O)c(C)c1C(=O)O | -13.8% |
| CS(=O)(=O)OCC1COCC1COS(C)(=O)=O (stereo not given) | 8.75% |
| CCOC(=O)CN(c1c(C)cc(C)c(N(CC(=O)OCC)S(=O)(=O)c2ccccc2)c1C)S(=O)(=O)c1ccccc1 | 24.8% |
| COc1cc(/C=C/C(=O)OCC23CC[C@@]4(C(=O)O)CCC(C)[C@H](C)C4C2=CCC2[C@@]4(C)CC[C@H](O)C(C)(C)C4CC[C@]23C)ccc1O (stereo not given in full) | 26.6% |
| N#CC(C#N)=C(N)/C(C#N)=C/c1ccc2[nH]ccc2c1 | -29.2% |
| CC(=C/c1ccccc1)/C=C1/SC(=S)N(C=C2C(=O)NC(=O)NC2=O)C1=O | 32.4% |
| O=c1c2c([nH]n1-c1ccccc1)-c1ccccc1CS2 | 37.8% |
| CCCCOC(=O)C1CC2CC1C1OC21 (stereo not given) | -23.7% |
| CC(C)OC1CC1 | -10.5% |
| COc1ccc(CC[N+]2=Cc3cc(OC)c(OC)cc3CC2)cc1OC | 12.6% |
| Cc1ccc(NC(=O)CN2CCCCC2)cc1 | -7% |
| c1ccc([Si]2(c3ccccc3)[Si](c3ccccc3)(c3ccccc3)[Si](c3ccccc3)(c3ccccc3)[Si]2(c2ccccc2)c2ccccc2)cc1 | -35% |
| CC(C)CC(N)C(=O)OCN1C(=O)C2C3C=CC(C2C1=O)C1C2C(=O)N(COC(=O)C(N)CC(C)C)C(=O)C2C31 (stereo not given) | 5.05% |
| O=c1ccc2ccc(O)c(O)c2o1 | 12.9% |
| CCOC(=O)NC(CI)(c1ccccc1)c1ccccc1 | 3.55% |
| CCC/C=C(/CC)COC(C)=O | -6.6% |

| SMILES | growth inhibition |
| --- | --- |
| [O]=[W](=[O])([OH])[OH] | -15.4% |
| N#CC(C#N)=C/C=C/C=C/c1c(Cl)cccc1Cl | 0.95% |
| CC1(C)OCC(C2OC3OC(C)(C)OC3C2O)O1 (stereo not given) | 10.5% |
| CN(C)CCOC(=O)C(C)(C)Sc1ccc(Cl)cc1 | 26.4% |
| O=C1OC(c2ccc(Cl)cc2)=N/C1=C\c1c(Cl)cccc1Cl | 11.9% |
| COc1ccc(-c2cc(=O)c3c(OC)cccc3o2)c(OC)c1OC | -3.5% |
| Nc1ccc(C(=O)c2ccccc2)cc1Cl | 56.4% |
| C=C1C(=O)[C@@]23CC[C@@H]4[C@@]5(C)CCC[C@@]4(OC5=O)[C@@]2(C)CC[C@@H]1C3 | 93.8% (active) |
| CCOc1cc2c(cc1C/C=C/c1ccc(OC)cc1)OCO2 | 37.4% |
| N[C@H](C(=O)O)[C@H]1ON=C(Cl)[C@@H]1O | 7.25% |
| N#CCCN(C1=NN(C(=O)CC(=O)Nc2ccccc2)C(c2ccccc2)C1)c1ccccc1Cl (stereo not given) | -36% |
| CC1=Nc2c(ccc3c2C(=O)c2ccccc2C3=O)NC(c2ccncc2)C1 (stereo not given) | 47.6% |
| CC1(C2(C)SCCS2)SCCS1 | -1% |
| CCOC(=O)Cc1n[nH]c(=O)c2ccccc12 | 1.2% |
| NC(=O)C1CC(I)C2CC1C(=O)O2 (stereo not given) | -4.45% |
| Cc1cc[n+](CCc2c[nH]c3ccccc23)cc1C | 11.9% |
| Cc1cccc(C(=O)NCCN(C)C)c1[N+](=O)[O-] | 1.2% |
| CN1c2ccccc2C(=O)NC12CCN(CCCC(=O)c1ccc(F)cc1)CC2 | 46.8% |
| CCOC(=O)c1nc2ccc(C(F)(F)F)cc2nc1NCc1ccc(F)cc1 | 20.7% |
| NC(=O)NC(=O)CC1NC(=O)NC1=O (stereo not given) | 18.1% |
